SMN2 splice enh: increases expression of the SMN2 splice variant; 210,000 compounds, 2.8% hits; Potency, µM (series often up to 46.1 µM), without a hit: at the top dose activity change, positive = activation, actives largely listed as activators; AID 1458; HEK293 SMN2-luciferase splicing reporter, luminescence, 30-36 h; further: % of control where 0% means no effect; nearly all actives have a fitted effect of over 55% in size
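HEK293 cells carry an SMN2 […]–luciferase reporter in which exon 7 inclusion puts luciferase in frame. Cells were plated 10-12 h before compound addition, then incubated 30-36 h at 37C. ONE-Glo luminescence was read; sodium butyrate at 4.5 mM final served as control.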
Rab9 promoter act: activates the Rab9 promoter; Huh7 Rab9 promoter-luciferase reporter, luminescence, 24 h; Potency, µM (titrated, usually from 9.22 µM), without a hit: at the highest dose activation, negative = inhibition, actives largely listed as activators; 320,000 compounds, 2.8% hits; further: % of control where 0% means no effect; nearly all actives have a fitted effect of over 60% in size
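Cells were plated at 1500 per well in reduced-serum medium with 10% FBS and left 2 h. Compound in DMSO was then added for 24 h at 37 °C. Reporter signal was read by luminescence after 10 min with luciferase detection reagent.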
NPC1 promoter act: NPC1 promoter activation. Huh7 NPC1 promoter luciferase reporter, 24 h. Potency, µM (doses to about 9.22 µM), inactives show top-dose activation, hits mostly activators. 320,000 compounds, 2.4% hits. AID 485313; further: % of control where 0% means no effect; nearly all actives have a fitted effect of over 60% in size
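Compounds in DMSO were transferred onto Huh7 NPC1-luciferase reporter cells pre-incubated 2 h; after 24 h at 37 °C, Amplite reagent was dispensed and luminescence recorded 10 min later.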
ELG1 genotox: induces genotoxicity in HEK293T cells with luciferase-tagged ELG1 | AID 504466 | Potency, µM (highest dose often 46 µM), for inactives: top-dose activity change, positive = activation, usual class: activators | 330,000 compounds, 1.3% hits | HEK293T ELG1-luciferase reporter, luminescence, 16 h; further: % of control where 0% means no effect; nearly all actives have a fitted effect of over 60% in size
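Screening used a luciferase reporter fused to human ELG1 in HEK293T cells. Luminescence was read on a CCD plate imager after 16 hr exposure and 30 min ONE-Glo incubation.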
FLuc counter: counter-screen for miR-21 project: firefly luciferase inhibitors or activators; P08659; purified FLuc, Km substrates, luminescence inhibition; Potency, µM (highest dose often 57.5 µM), inactives show at the top dose activity change, negative = inhibition, hits mostly inhibitors; 360,000 compounds, 6.9% hits;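 further: plate controls were vehicle for no effect and reference inhibitor for full effect; nearly all actives have a fitted effect of over 55% in size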
Target sequence (P08659 whole entry, looked up): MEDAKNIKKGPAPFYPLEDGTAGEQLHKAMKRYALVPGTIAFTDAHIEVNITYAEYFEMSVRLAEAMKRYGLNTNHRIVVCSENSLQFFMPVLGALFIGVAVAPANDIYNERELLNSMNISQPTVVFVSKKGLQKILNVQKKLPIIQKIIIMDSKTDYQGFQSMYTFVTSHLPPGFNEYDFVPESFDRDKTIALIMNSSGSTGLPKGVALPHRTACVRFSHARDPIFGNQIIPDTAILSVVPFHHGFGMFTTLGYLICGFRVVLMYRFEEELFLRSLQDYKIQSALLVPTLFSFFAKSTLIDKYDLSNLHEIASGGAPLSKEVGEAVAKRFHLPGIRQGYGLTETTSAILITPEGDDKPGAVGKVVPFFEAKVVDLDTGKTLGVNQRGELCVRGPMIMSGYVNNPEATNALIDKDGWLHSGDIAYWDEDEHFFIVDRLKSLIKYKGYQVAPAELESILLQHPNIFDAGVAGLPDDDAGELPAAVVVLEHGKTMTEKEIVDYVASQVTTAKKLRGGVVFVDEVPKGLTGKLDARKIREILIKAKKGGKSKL
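Purified P. pyralis luciferase, 10 nM final, with Km-level 10 uM D-luciferin and 10 uM ATP in 50 mM Tris acetate pH 7.5, 10 mM Mg acetate, 0.01% Tween-20, 0.05% BSA; 6-point qHTS titration about 60 µM downward; luminescence read.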
p53 reactivation: re-activators of mutant p53; H1299 p53-A138V BP100-luciferase reporter, luminescence, 24 h; Potency, µM (series often up to 92.2 µM), for the others: top-dose activity change, positive = activation, actives largely listed as activators; 320,000 compounds, 0.063% hits; further: % of control where 0% means no effect; nearly all actives have a fitted effect of over 45% in size
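p53-null H1299 cells stably carrying temperature-sensitive p53-A138V and a BP100-luciferase reporter were pinned with compounds (4-point, 1:5 series) and held 24 hrs at 37 deg C. Luminescence was read 10 min after detection reagent.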
An asterisk follows results filed as active; u = inconclusive; x = no result given; [ ] = another dose, or the depositor's remark. A selection: hits, their analogues and other compounds. The true share with any hit is near 7.3%. The call rests on the fitted dose curve; in most records, active means well fitted curve in the direction sought with a large enough effect; inconclusive means small, poorly fitted or top-dose-only effect, or another doubt; inactive means no such curve, though single readings can be large; an effect the other way counts as inactive or inconclusive. Potency means the concentration at half of the fitted maximal effect.

SMILES	SMN2 splice enh	Rab9 promoter act	NPC1 promoter act	ELG1 genotox	FLuc counter	p53 reactivation
Cc1cccc(N=C2N=C(N)c3ccccc32)c1	15%	0%	0%	16%	-15%	12%
CCN(CC)CCNC(=O)c1sc2nc(C)cc(C)c2c1-n1cccc1	x	x	x	x	-6%	x
O=C(Nc1ccc(F)cc1F)c1ccc(CN2CC(=O)N3CCCCC3C2=O)cc1 (stereo unspecified)	x	x	x	x	6%	x
CCOc1cc(C2c3c(-c4ccccc4O)n[nH]c3C(=O)N2CCc2ccccc2)ccc1O (stereo unspecified)	4%	x	x	x	-7%	x
CCOC(=O)c1cc(C)n(CC2CCC(C(=O)Nc3ccc(C)cc3)CC2)c1C (stereo unspecified)	x	x	x	x	-3%	x
COc1cc(C(=O)N2CCN(CCc3ccccn3)CC2)cc(OC)c1OC	x	x	x	x	-2%	x
O=C(CN1CCCC1)N/N=C/c1ccc(-c2cccc(Cl)c2)o1	-4%	-2%	1%	-2%	12µM*	0%
Cc1cccc(-c2nnc(SCC(=O)N3CCCC3)o2)c1	x	4µM*	3.5µM*	u	27µM*	22%
O=C(N/N=C/c1cc([N+](=O)[O-])ccc1Cl)c1ccc2nc[nH]c2c1	-19%	-6%	-8%	0%	1%	-2%
Cc1ccc(O)c(NC(=S)NC(=O)CC(C)C)c1	13µM*	u	u	u	17µM*	u
O=C(O)c1cccc(-c2ccc(/C=N/Nc3nn[nH]n3)o2)c1	19%	23%	10%	3%	u	10%
Cc1ccc(-c2noc(C3CCCN(C(=O)c4cccc([N+](=O)[O-])c4)C3)n2)o1 (stereo unspecified)	x	u	u	1%	-18%	16%
O=C(/C=C/c1ccccc1)Nn1cnnc1	15%	4%	0%	4%	u	8%
CCSc1nnc(NC(=O)c2csc(C)c2)s1	14µM*	2.2µM*	2.8µM*	u	-17%	u
CC(=O)c1cccc(NC(=O)c2cc(-c3ccc4c(c3)OCCO4)on2)c1	x	x	x	x	0.15µM*	x
Cc1cccc(C(=O)Nc2sc(-c3ccccc3)cc2C(=O)O)c1	x	u	2.5µM*	u	11µM*	u
CCNc1ccc(Br)cc(C(=O)/C=C/c2ccc3c(c2)OCO3)c1=O	-33%	-1%	-3%	-3%	u	-8%
Cc1ccccc1/C(N)=N/OC(=O)c1ccc(F)cc1	-3%	u	u	u	1.3µM*	u
COc1ccc(C(=O)Nc2ccc(C)cn2)c(OC)c1	x	0.35µM*	u	0.092µM*	0.19µM*	-36%
COCCCNC(=S)Nc1ccc(S(=O)(=O)Nc2cc(OC)nc(OC)n2)cc1	x	1%	0%	0%	5%	2%
O=C(CSc1nc2c([nH]c3ccccc32)c(=O)n1-c1ccc(Cl)cc1)N1CCOCC1	x	x	x	x	1%	x
COc1ccccc1C(=O)Nc1ccc2c(c1)OCCO2	13µM*	1.8µM*	3.2µM*	u	7.6µM*	0%
Fc1ccccc1/C=N/Nc1ccc(Cl)nn1	x	u	u	u	11µM*	12%
CCc1ccc(C(=O)Nc2ccc3nc(C)ccc3c2)cc1	x	2.8µM*	3.5µM*	u	5.4µM*	u
Cc1ccc(Cl)cc1N1CCN(C(=O)Cn2c(-c3cccs3)cc3cc(F)ccc32)CC1	x	x	x	x	2%	x
SMILES	SMN2 splice enh	Rab9 promoter act	NPC1 promoter act	ELG1 genotox	FLuc counter	p53 reactivation
COc1ccc2cc(C(=O)/C=C/c3cc(OC)c(OC)c(OC)c3)ccc2c1	x	-4%	1%	-5%	21µM*	-28%
COc1cccc(CN(C)C(=O)c2ccccc2Sc2ccccc2C#N)c1OC	x	0.45µM*	0.32µM*	12%	8.5µM*	-19%
Cc1ccc(C)c(N2CCN(c3cnn(-c4nc5ccccc5s4)c(=O)c3Cl)CC2)c1	u	1.6µM*	2.2µM*	18µM*	6.7µM*	x
CCCn1c(=S)[nH]c2ccccc2c1=O	2%	-10%	-9%	-2%	13µM*	10%
Nc1cc2sc(-c3ccc(C(=O)O)cc3)nc2cc1Cl	1.4µM*	0.56µM*	0.79µM*	u	0.67µM*	u
Cc1ccc(-c2nc3ccc(Cl)cc3n2OC(C)C(=O)O)cc1 (stereo unspecified)	u	0%	0%	u	11µM*	12%
COCc1cc(C)nc(N/N=C/c2ccc(-c3ccc(Cl)cc3[N+](=O)[O-])o2)c1C#N	-3%	4µM*	0%	-1%	-10%	-1%
Brc1c(CSc2nc3ccccc3s2)nc2ncccn12	7.1µM*	3.2µM*	3.2µM*	u	12µM*	u
O=C(/C=C/c1c(F)cccc1Cl)c1ccc(F)cc1	-72%	13%	1%	2%	6.7µM*	-13%
CCOc1ccc(-c2cn3c(n2)sc2cc(C(=O)NCCCc4ccccc4)ccc23)cc1	x	x	x	x	-2%	x
COc1ccccc1OCCCOc1ccc([N+](=O)[O-])cc1Cl	u	4.5µM*	u	16%	5.4µM*	25%
COc1ccc(NC(=O)c2ccco2)cc1NC(=O)c1cccs1	4.5µM*	-6%	-1%	1%	-13%	-6%
CC(=O)Oc1c(Cl)cc(Cl)cc1/C=C/c1ccc2ccccc2n1	x	u	16%	1%	-14%	0%
CCCc1cc(C(=O)NC2CCCCC2)no1	14µM*	u	4µM*	16µM*	u	10%
Cc1nn(-c2ccccc2)c2c1cc1c(=O)[nH]c(=O)nc-1n2-c1cccc(Cl)c1	-22%	x	x	x	-4%	x
N=c1c2c3c(sc2nc2n1CCCCC2)CCCCC3	6%	u	u	u	17µM*	10%
CCCCNc1c(-c2ccc(SC(C)CC)c(OC)c2)nc2ccc(C)cn12 (stereo unspecified)	x	-1%	0%	-6%	8.5µM*	2%
Oc1cccc(Nc2nc(O)c(/C=C3\C=Nc4ccccc43)s2)c1	x	7%	3%	u	21µM*	9%
Cc1ccc(NC(=O)CN2C(=O)NC(C)(c3ccc(Cl)cc3)C2=O)cc1 (stereo unspecified)	x	-2%	-3%	-6%	1%	-3%
CCCC(c1nnnn1C1CCCC1)N1CCN(c2ccccc2F)CC1 (stereo unspecified)	-13%	-1%	-2%	-7%	4%	6%
O=C(/C=C/c1ccc(Cl)cc1)NC(=S)Nc1ccccc1C(=O)O	x	-1%	-3%	0%	u	16%
CCOc1ccccc1C1N=C(c2ccc(OC)cc2)CC(c2ccccc2O)N1 (stereo unspecified)	x	u	u	u	19µM*	u
Cc1ccc(-n2c(=O)c3c(c4cc(C)ccc4n3C)n(CC(=O)Nc3cc(C)cc(C)c3)c2=O)cc1	x	x	x	x	0%	x

Bioassay records from PubChem.
